# “And” between values parts separate entries of the source, which are not always exact repeats. Equal values may be shown once. About 83,000 compounds went through this panel and 20% of them were active in at least one assay; those are over-represented in the sample as a whole.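 Interpretation: 100, growth as untreated; towards 0, rising growth inhibition; 0, no net growth; 0 to -100, cell death. Compounds scoring below 10 were considered active.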 The source made the active and inactive calls.
# Tested on: MCF7 breast
# Experiment: NCI-60 one-dose screen, 48 h (100 = growth as untreated, 0 = no growth, -100 = all killed)
# Conditions: 10 µM unless noted
row,Compound,growth
1,CC1(C)CCC[C@]2(C)[C@@H](C=O)C(C=O)=CC[C@@H]12,-13.9% [100 µM] (active) and -1.67% [100 µM] (active)
2,CC1(C)CCC2(C(=O)O)C(O)CC3(C)C(=CCC4C5(C)CCC(OC6OCC(O)C(O)C6OC6OCC(O)C(O)C6OC6OCC(O)C(OC7OC(CO)C(O)C(O)C7O)C6O)C(C)(C)C5CCC43C)C2C1 (stereo not given),76.4% [100 µM] (inactive) and 25.5% [100 µM] (inactive)
3,S=C1NC2=C(COc3ccccc32)C(c2ccc(Cl)cc2)N1 (stereo not given),-4.81% [100 µM] (active) and -100% [100 µM] (active)
4,Fc1cccc(F)c1C1SCc2nc3cc4ccccc4cc3n21 (stereo not given),-28.9% [100 µM] (active) and -2.13% [100 µM] (active)
5,O=Cc1ccc(-c2ccc(-c3ccc(CO)s3)o2)s1,-23.2% [100 µM] (active) and -100% [100 µM] (active)
6,CCOC(=O)COc1cc(-c2ccccc2F)nc2cc3c(cc12)OCO3,42.6% [100 µM] (inactive) and 19.5% [100 µM] (inactive)
7,c1ccc(-c2cc3cc4ccccc4cn3c2)cc1,88.8% (inactive)
8,O=C(/C=C/c1ccccc1)CCC1C(=O)c2ccccc2C1=O,48% [100 µM] (inactive) and 57.5% [100 µM] (inactive)
9,C=CCO/N=C/c1cc(NC(=S)c2ccoc2C)ccc1Cl,-83.2% [100 µM] (active) and -45% [100 µM] (active)
10,On1c(-c2ccccc2)nc2ccccc2c1=S,6.65% [100 µM] (active) and -68.9% [100 µM] (active)

# From PubChem BioAssay (NCI)
